TGFb inhibitor: TGF-b pathway inhibition. Potency, µM (series often up to 46.1 µM), without a hit: at the highest dose activity, negative = inhibition, hits mostly inhibitors. 410,000 compounds, 1.2% hits. HepG2 CAGA-GFP TGF-b/SMAD3 reporter, GFP fluorescence, 18 h; TGF-beta stimulated, 500 pg/mL final; further: potency means the concentration at half of the fitted maximal effect; on the % scale 0 is the no-effect control and ±100 the full control effect; nearly all actives have a fitted effect of over 65% in size
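Cell-based qHTS in HEPG2 carrying a CAGA-GFP Smad reporter; compounds added before 500 pg/mL final TGF-beta, 18 h incubation at 37 degrees C, GFP fluorescence quantified per cell by imaging cytometry.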
DT40 TDP1 no CPT: qHTS for Inhibitors of human tyrosyl-DNA phosphodiesterase 1 (TDP1): qHTS in cells in absence of CPT; DT40 Tdp1-/- hTDP1 cells, no CPT, ATP luminescence, 48 h; Potency, µM (highest dose often 46.2 µM), inactives show at the top dose activity change, negative = growth inhibition, actives largely listed as inhibitors; 420,000 compounds, 15% hits; AID 686978, 2013; further: potency means the concentration at half of the fitted maximal effect; on the % scale 0 is the no-effect control and ±100 the full control effect; nearly all actives have a fitted effect of over 55% in size
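Chicken DT40 Tdp1-/- cells stably complemented with human TDP1 were seeded at 400 cells/well with DMSO in place of 20 nM camptothecin. After compound pinning, cells grew at least 48 hr at 37 °C; viability read by CellTiter-Glo luminescence.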
TDP1 cell CPT: growth inhibition of DT40 Tdp1-/-;hTDP1 cells with camptothecin (screen for TDP1 inhibitors); Potency, µM (series often up to 46.2 µM), for the others: top-dose activity change, negative = growth inhibition, most hits filed as inhibitors; chicken DT40 Tdp1-/-;hTDP1 cells + 20 nM CPT, ATP luminescence, 48 h; 420,000 compounds, 12% hits; further: potency means the concentration at half of the fitted maximal effect; on the % scale 0 is the no-effect control and ±100 the full control effect; nearly all actives have a fitted effect of over 55% in size
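Chicken DT40 Tdp1-/- cells complemented with human TDP1, 400 cells/well, exposed to compounds plus 20 nM camptothecin for at least 48 h at 37 C; viability read as ATP content by CellTiter-Glo luminescence.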
TDP1 inh: inhibitors of human tyrosyl-DNA phosphodiesterase TDP1; Q9NUW8; Potency, µM (doses to about 130 µM), without a hit: top-dose activity change, negative = inhibition, usual class: inhibitors; 350,000 compounds, 0.28% hits; recombinant TDP1, AlphaScreen DNA substrate cleavage; further: potency means the concentration at half of the fitted maximal effect; on the % scale 0 is the no-effect control and ±100 the full control effect; nearly all actives have a fitted effect of over 40% in size
Target sequence (Q9NUW8 whole entry, looked up): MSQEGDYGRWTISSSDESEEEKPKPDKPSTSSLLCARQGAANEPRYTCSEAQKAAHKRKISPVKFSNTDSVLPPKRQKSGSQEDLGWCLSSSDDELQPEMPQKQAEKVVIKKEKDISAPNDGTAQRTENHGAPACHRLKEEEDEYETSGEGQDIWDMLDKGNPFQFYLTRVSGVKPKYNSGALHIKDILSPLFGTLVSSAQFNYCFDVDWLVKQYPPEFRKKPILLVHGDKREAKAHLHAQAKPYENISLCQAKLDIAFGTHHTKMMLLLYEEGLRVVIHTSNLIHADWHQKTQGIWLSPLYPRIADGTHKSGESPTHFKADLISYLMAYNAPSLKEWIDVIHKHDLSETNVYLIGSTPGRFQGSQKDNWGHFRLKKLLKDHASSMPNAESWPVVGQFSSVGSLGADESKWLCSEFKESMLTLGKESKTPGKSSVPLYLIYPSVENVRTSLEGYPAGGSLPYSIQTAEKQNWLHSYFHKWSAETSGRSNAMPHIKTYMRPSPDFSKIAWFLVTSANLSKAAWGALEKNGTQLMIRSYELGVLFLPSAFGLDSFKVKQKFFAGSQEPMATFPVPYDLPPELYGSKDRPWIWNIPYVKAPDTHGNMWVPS
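AlphaScreen read-out: signal falls as enzyme removes the 3' tyrosine-FITC from a 5'-biotinylated DNA oligo (15 nM, 5 min, RT). Enzyme was E. coli-made recombinant Tdp1 at 1 nM, exposed to compound for 15 min beforehand; beads 10 ug/ml, 10 min.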
HepG2 viability: counter-screen for TGF-b inhibitors: cytotoxicity in HepG2 cells; HepG2 CAGA-GFP viability, ATP luminescence, 18 h; Potency, µM (series often up to 46.1 µM), for the others: at the top dose activity change, negative = cytotoxicity, actives largely listed as cytotoxic; 410,000 compounds, 0.76% hits; AID 588856; further: potency means the concentration at half of the fitted maximal effect
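HepG2 CAGA-GFP cells (1000/well, DMEM with 1% FBS) received compound, then TGF-beta at 500 pg/mL final, and were incubated 18 hours at 37 degrees C. Viability was read by CellTiter-Glo luminescence. Media-only wells were set as complete cell-killing and DMSO as no toxicity.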
IL-1B inflam inh: inhibitors of inflammasome signaling (IL-1 beta secretion); THP-1 LPS/ATP IL-1B secretion, AlphaLISA, 16 h; hits give low values; activity change, % at 57.5 µM; 360,000 compounds, 4.7% hits; AID 743279; in the data active means activity change below about -50%; inconclusive means mostly about -30% to -49%; further: on the % scale 0 is the no-effect control and ±100 the full control effect
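Secreted IL-1B measured by AlphaLISA bead assay after 16 h compound exposure of THP-1 cells; compounds (final up to 57.5 uM) added 1 h before LPS (250 ng/mL) and ATP (1.25 mM) stimulation; lower signal means less secretion.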
* marks the source's active call; other numbers are inactive results; ? = inconclusive; . = no result given; [ ] = another dose, or the depositor's remark. Shown are actives, neighbours in structure and some others; about 19% of the full set was active somewhere. Unless noted, the call rests on the fitted dose curve; in most records, active means well fitted curve in the direction sought with a large enough effect; inconclusive means small, poorly fitted or top-dose-only effect, or another doubt; inactive means no such curve, though single readings can be large; an effect the other way counts as inactive or inconclusive.

SMILES	TGFb inhibitor	DT40 TDP1 no CPT	TDP1 cell CPT	TDP1 inh	HepG2 viability	IL-1B inflam inh
Cc1ccc2ccc3cc(C(=O)N4CCN(c5ccccc5)CC4)nc3c2[nH]1	?	18µM*	?	8%	-37%	.
Cc1cc(C)nc(SCC(=O)N/N=C/C=C/c2ccccc2)n1	-4%	?	?	3%	-7%	-3
Nc1c(C(=O)Nc2ccc3c(c2)OCCO3)nnn1Cc1ccc(Br)cc1	-23%	-28%	-11%	8%	-8%	4
NC(CO)c1csc(NC(=O)Nc2ccccc2Cc2ccccc2)n1 (configuration not stated)	16%	?	?	.	4%	-13
O=C(NCCN1CCC(n2c(=O)[nH]c3ccccc32)CC1)c1ccccc1Cl	.	?	?	.	.	-23
CC(C)COc1ccc(C(=O)Nc2cc(S(=O)(=O)N3CCOCC3)ccc2N2CCCC2)cc1	-17%	26µM*	16µM*	0%	-17%	3
O=c1c2ccccc2n2c(-c3ccccc3O)nnc2n1Cc1ccc(F)cc1	-6%	-11%	-5%	-3%	-3%	.
Cc1ccc(OCC(=O)Nc2ccc3c4c(cccc24)CC3)c(C)c1	-11%	?	-27%	-4%	14%	-10
c1ccc(CNCCNCc2ccccc2)cc1	.	-29%	-3%	.	.	.
Oc1c(C(c2ccccc2)N2CCOCC2)ccc2ccccc12 (configuration not stated)	-15%	9.2µM*	8.2µM*	.	-16%	-99*
COc1ccc(NC(C)C(=O)N/N=C/c2ccccc2OCc2cccc(Br)c2)cc1 (configuration not stated)	-18%	?	?	11%	-5%	-64*
O=C(Cn1cnc2c(oc3nc4c(cc32)CCCC4)c1=O)Nc1ccccc1	-20%	?	-9%	5%	-27%	14
NC1=NC[C@H](CC2CCCCC2)N1CCc1cc(C(F)(F)F)cc(C(F)(F)F)c1	?	7.3µM*	5.8µM*	0%	20µM*	-27
C[C@H](CO)N1C[C@H](C)[C@@H](CN(C)Cc2ccc(-c3ccccc3)cc2)Oc2c(NS(=O)(=O)c3cccs3)cccc2C1=O	?	?	18µM*	5%	-18%	?
CCc1cccc(-n2nnc(-c3nsc(NC(=O)c4cccs4)n3)c2C)c1	?	?	?	3%	16µM*	.
Cc1cnc(C)c(-c2cccc3c2OC(CNC(=O)/C=C/c2ccncc2)C3)n1 (configuration not stated)	.	?	-6%[9.04 µM]	.	.	.
CN(C)c1ccc(C(CN)c2c[nH]c3ccccc23)cc1 (configuration not stated)	-25%	21µM*	18µM*	9%	-46%	0
Cc1ccc(-n2nnnc2SC(C)C(=O)NCC(=O)Nc2ccc(F)c(F)c2F)c(C)c1 (configuration not stated)	-25%	15µM*	18µM*	2%	15%	?
O=C(NCc1ccc(Cl)cc1)c1ccc2oc(=O)n(Cc3ccccc3)c2c1	?	?	21µM*	-1%	-13%	.
Cc1nn(C(C)C)c(C)c1CN1CCC(C(=O)Nc2cccc(-c3cccc(F)c3)c2)CC1	?	?	23µM*	2%	11µM*	-52*
C[C@H](CO)N1C[C@H](C)[C@@H](CN(C)S(C)(=O)=O)Oc2c(NC(=O)Nc3ccc(C(F)(F)F)cc3)cccc2C1=O	-3%	?	23µM*	1%	-18%	-2
CCc1cc[n+](CC(=O)c2ccc(F)cc2)cc1C(=O)O	-8%	-4%	-21%	.	2%	.
COc1ccc(S(=O)(=O)NCC(c2ccco2)S(=O)(=O)c2cccs2)cc1F (configuration not stated)	?	?	?	3%	-11%	.
CCS(=O)(=O)c1nc(S(=O)(=O)c2ccc(C)cc2)c(N2CCC(C)CC2)s1	21%	?	?	1%	-2%	9
O=C(CCNC(=O)c1ccc(Cl)cc1)Nc1cccc(S(=O)(=O)N2CCCCC2)c1	-7%	23µM*	18µM*	1%	5%	-13
SMILES	TGFb inhibitor	DT40 TDP1 no CPT	TDP1 cell CPT	TDP1 inh	HepG2 viability	IL-1B inflam inh
O=C(NCCN1CCC(n2c(=O)[nH]c3ccccc32)CC1)c1ccc(Cl)cc1	.	9.2µM*	3.7µM*	.	.	-11
COc1ccccc1OCC(=O)NCC1(N(C)C)CCCCC1	-7%	-6%	-4%	-3%	-27%	.
CC(=O)c1cccc(-c2ccnc3c2CC(C(=O)NCc2ccc(F)c(F)c2)O3)c1 (configuration not stated)	-7%	4.1µM*	4.1µM*	.	-7%	61
CC(C)(C)OC(=O)N1CCC(c2c(C(=O)N3CCCCC3)cnn2-c2ccccc2Cl)CC1	-27%	?	18µM*	0%	-30%	.
O=c1sc(Nc2ccccc2)nc2ccsc12	-22%	1%	?	3%	-16%	47
COc1ccc(N(CCOc2ccccc2)S(=O)(=O)c2ccccc2)cc1	-1%	16µM*	?	-4%	-43%	-5
CCC(=O)OCC(=O)[C@@]1(OC(=O)CC)[C@@H](C)C[C@H]2[C@@H]3CCC4=CC(=O)C=C[C@]4(C)[C@@]3(Cl)[C@@H](O)C[C@@]21C	34%	16µM*	24µM*	.	-6%	-58*
COc1cccc(C(C)(O)c2nc(-c3ccc(F)c(Cl)c3)cs2)c1 (configuration not stated)	?	?	?	.	-67%	-23
O=C(CCN1CCCCC1)c1ccccc1	?	13µM*	11µM*	9%	-9%	-4
CCCN1CCN(CCCNC(=O)c2cc3c(s2)-c2ccccc2OC3)CC1	?	?	?	5%	-54%	?
O=C(CCN1C(=O)/C(=C/c2ccccc2Cl)SC1=S)N1CCOCC1	?	3.7µM*	5.2µM*	2%	-4%	-112*
CCOc1cc(/C=C(\C#N)C(N)=O)cc(CSc2ccccc2)c1O	.	.	.	16%	.	.
CCCOc1ccccc1N/C(N)=N/c1nc(C)cc(C)n1	-17%	?	?	-3%	-7%	-18
CCN(C(=O)COC(=O)CCCOc1ccccc1)c1c(N)n(Cc2ccccc2)c(=O)[nH]c1=O	-4%	-30%	-27%	0%	-4%	-8

Source: PubChem BioAssay (National Center for Advancing Translational Sciences (NCATS))
